PubChem BioAssay (Tox21)
Records with an inconclusive call do not appear. Calls of active or inactive are those of the source. Unless noted, calls follow the shape of the dose curve; as a rule, active = well fitted curve in the direction sought with a large enough effect in the repeat runs; inconclusive = weak or mixed curves; inactive = no such curve, though single readings can be large; an effect the other way counts as inactive or inconclusive.

Assays:
[1] = target: Thyrotropin receptor (Homo sapiens) (UniProt P16473); assay: qHTS assay to identify small molecule antagonists of the thyroid stimulating hormone receptor (TSHR) signaling pathway (AID 1259385; calls by dose curve; also: nearly all actives have a fitted effect of over 20% in size)
Chain of Thyrotropin receptor (Homo sapiens) (P16473 whole entry, looked up): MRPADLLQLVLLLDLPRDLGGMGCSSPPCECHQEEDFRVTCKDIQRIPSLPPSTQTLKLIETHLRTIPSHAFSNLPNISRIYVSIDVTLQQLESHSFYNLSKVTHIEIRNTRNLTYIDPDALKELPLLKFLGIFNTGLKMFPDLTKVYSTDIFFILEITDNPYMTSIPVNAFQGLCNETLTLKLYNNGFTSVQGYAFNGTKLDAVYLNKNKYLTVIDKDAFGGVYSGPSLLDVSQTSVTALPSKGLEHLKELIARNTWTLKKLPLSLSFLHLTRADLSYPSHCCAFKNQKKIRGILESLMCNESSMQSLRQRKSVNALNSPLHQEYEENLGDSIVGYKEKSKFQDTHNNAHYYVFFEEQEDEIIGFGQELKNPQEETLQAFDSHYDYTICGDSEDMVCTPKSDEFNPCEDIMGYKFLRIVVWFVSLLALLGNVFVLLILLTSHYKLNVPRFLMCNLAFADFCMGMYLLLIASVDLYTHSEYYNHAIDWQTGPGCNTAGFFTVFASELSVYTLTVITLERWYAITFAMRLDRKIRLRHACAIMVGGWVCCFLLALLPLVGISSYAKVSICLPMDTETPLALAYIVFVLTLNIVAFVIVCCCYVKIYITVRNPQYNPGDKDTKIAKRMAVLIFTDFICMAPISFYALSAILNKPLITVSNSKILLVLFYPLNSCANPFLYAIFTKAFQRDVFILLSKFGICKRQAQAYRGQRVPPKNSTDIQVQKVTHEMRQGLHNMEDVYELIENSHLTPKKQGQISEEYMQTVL
Procedure, shortened: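 TSHR-HEK293 cells were plated and held 18 h at 37C/5% CO2, then given compound plus Ro20-1724 and stimulated with TSH at 1.5 ng/mL final. After 30 min at room temperature, cAMP was detected with cAMP-d2/anti-cAMP-cryptate (1 h) by fluorescence.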

[2] = qHTS assay to identify small molecule agonists of the estrogen receptor alpha (ER-alpha) signaling pathway in the presence of an antagonist - cell viability counter screen (AID 1259386);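 also: series mostly up to about 92 µM; cells exposed to compounds for 22 h at 37 °C before the viability read; nearly all actives have a fitted effect of over 30% in size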
Procedure, shortened: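 ICI-182,780 at 10.0nM final accompanies the compound titration (15 concentrations, 22hr, 37C) on VM7Luc4E2 cells. The CellTiter-Fluor fluorescence readout runs in the same wells as the luciferase assay.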

[3] = target: Progesterone receptor (Homo sapiens) (UniProt P06401); assay: qHTS assay to identify small molecule agonists of the progesterone receptor (PR) signaling pathway (AID 1346784; calls by dose curve; also: nearly all actives have a fitted effect of over 30% in size)
Chain of Progesterone receptor (Homo sapiens) (P06401 whole entry, looked up): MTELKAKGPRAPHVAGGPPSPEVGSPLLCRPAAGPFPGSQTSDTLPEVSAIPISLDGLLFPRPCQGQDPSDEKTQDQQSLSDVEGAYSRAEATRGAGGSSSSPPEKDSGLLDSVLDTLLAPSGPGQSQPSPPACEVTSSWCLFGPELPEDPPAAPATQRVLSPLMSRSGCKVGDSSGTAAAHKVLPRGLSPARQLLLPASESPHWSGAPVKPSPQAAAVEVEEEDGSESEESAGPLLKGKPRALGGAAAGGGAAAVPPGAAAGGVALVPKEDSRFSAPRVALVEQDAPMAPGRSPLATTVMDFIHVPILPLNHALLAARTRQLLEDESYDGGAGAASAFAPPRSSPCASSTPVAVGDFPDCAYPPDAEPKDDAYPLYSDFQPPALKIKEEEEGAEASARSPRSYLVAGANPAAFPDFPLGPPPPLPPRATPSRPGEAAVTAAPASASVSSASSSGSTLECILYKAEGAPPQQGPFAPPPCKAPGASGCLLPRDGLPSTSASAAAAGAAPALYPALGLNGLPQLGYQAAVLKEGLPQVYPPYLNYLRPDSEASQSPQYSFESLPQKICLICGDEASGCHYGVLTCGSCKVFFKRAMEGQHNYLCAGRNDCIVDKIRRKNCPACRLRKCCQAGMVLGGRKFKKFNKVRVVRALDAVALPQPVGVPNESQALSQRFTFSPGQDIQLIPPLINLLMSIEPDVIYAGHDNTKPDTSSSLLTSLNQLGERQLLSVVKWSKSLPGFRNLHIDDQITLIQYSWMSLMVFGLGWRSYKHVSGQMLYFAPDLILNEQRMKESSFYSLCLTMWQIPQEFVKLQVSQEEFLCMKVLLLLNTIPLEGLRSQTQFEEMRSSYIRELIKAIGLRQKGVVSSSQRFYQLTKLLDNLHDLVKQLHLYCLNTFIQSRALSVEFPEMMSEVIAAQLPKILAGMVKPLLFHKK
Procedure, shortened: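 The screen uses PR-UAS-bla HEK 293T cells in charcoal-stripped serum (2%). Compounds are applied for 16 hr at 37C after a 6 hr pre-incubation, and reporter activity is detected with a FRET beta-lactamase substrate after 2 hr at room temperature.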

[4] = target: Progesterone receptor (Homo sapiens) (UniProt P06401); assay: qHTS assay to identify small molecule antagonists of the progesterone receptor (PR) signaling pathway (AID 1346795; active = well fitted inhibition curve with a large enough effect in the signal ratio in the repeat runs, not every such curve was filed as active; the % refers to the signal ratio)
Procedure, shortened: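 After 6 hr plating at 37C in 2% stripped-serum medium, PR-UAS-bla HEK293T cells got compounds, then 1 nM R5020. Sixteen hours later, LiveBLAzer substrate was applied for 2 hr at room temperature and fluorescence was recorded.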

[5] = qHTS assay to identify small molecule antagonists of the progesterone receptor (PR) signaling pathway - cell viability counter screen (AID 1346798); also: series mostly up to about 92 µM; nearly all actives have a fitted effect of over 50% in size
Procedure, shortened: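 Viability was determined by ATP-based luminescence (CellTiter-Glo) in PR-UAS-bla HEK293T cells cultured in 2% charcoal-stripped serum and incubated 16 hr with compounds under R5020 stimulation.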

[6] = qHTS assay to identify small molecule agonists of the progesterone receptor (PR) signaling pathway - cell viability counter screen (AID 1346799; calls by dose curve; also: nearly all actives have a fitted effect of over 45% in size)
Procedure, shortened: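 Viability was scored by ATP luminescence (CellTiter-Glo, 30 min, room temperature) in the same wells used for the reporter readout, after 16 hr compound exposure of PR-UAS-bla HEK293T cells.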

[7] = qHTS assay to identify small molecule antagonists of the TGF-beta/Smad signaling pathway - cell viability counter screen (AID 1346824); also: nearly all actives have a fitted effect of over 50% in size
Procedure, shortened: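 SBE-bla HEK 293T cells were plated overnight at 37 C, then given compounds in DMSO plus TGF-beta1 (added as 0.25 ng/mL solution) for 5 hr. After the bla read, CellTiter-Glo was added to the same wells and luminescence read after 30 min at room temperature.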

[8] = qHTS assay to identify small molecule agonists of the TGF-beta/Smad signaling pathway - cell viability counter screen (AID 1346829); also: top concentration of the series differs between compounds; nearly all actives have a fitted effect of over 45% in size
Procedure, shortened: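 HEK 293T SBE-bla line, 5 hr compound exposure at 37 C, multiplexed CellTiter-Glo viability read by luminescence.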

[9] = qHTS assay to identify small molecule agonists of the TGF-beta/Smad signaling pathway (AID 1346859; active = well fitted activation curve with a large enough effect in the signal ratio in the repeat runs, not every such curve was filed as active; the % refers to the signal ratio; also: series mostly up to about 77 µM)
Procedure, shortened: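 Dual-wavelength fluorescence (460/530 nm emission) quantified beta-lactamase expression under the Smad binding element in HEK 293T cells following 5 hr compound treatment at 37 C.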

[10] = target: Thyrotropin-releasing hormone receptor (Homo sapiens) (UniProt P34981); assay: qHTS assay to identify small molecule antagonists of the thyrotropin-releasing hormone receptor (TRHR) signaling pathway (AID 1346877; active = well fitted inhibition curve with a large enough effect in the repeat runs, not every such curve was filed as active; also: series mostly up to about 51 µM)
Chain of Thyrotropin-releasing hormone receptor (Homo sapiens) (P34981 whole entry, looked up): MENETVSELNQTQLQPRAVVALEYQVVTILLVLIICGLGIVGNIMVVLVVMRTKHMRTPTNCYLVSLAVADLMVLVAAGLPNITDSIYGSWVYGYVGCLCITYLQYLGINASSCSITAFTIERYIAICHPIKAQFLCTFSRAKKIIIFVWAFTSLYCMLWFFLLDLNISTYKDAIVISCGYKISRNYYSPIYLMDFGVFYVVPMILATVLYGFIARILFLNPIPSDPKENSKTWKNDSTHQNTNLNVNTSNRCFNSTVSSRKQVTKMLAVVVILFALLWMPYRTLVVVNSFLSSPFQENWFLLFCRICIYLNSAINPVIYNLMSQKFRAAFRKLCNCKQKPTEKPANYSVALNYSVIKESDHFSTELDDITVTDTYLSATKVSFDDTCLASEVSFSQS
Procedure, shortened: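 Screening used HEK293 cells engineered with TRHR, with a brief 5 min room-temperature compound exposure preceding addition of TRH to 1 nM. The read-out was kinetic calcium-dye fluorescence, concentration-response from 15 doses in triplicate.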

[11] = target: Thyrotropin-releasing hormone receptor (Homo sapiens) (UniProt P34981); assay: qHTS assay to identify small molecule agonists of the thyrotropin-releasing hormone receptor (TRHR) signaling pathway (AID 1346891; calls by dose curve;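 also: HEK293 cells expressing TRHR with calcium dye readout; series mostly up to about 58 µM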)
Procedure, shortened: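 Kinetic fluorescence (3 min, 1 s intervals) reported intracellular calcium after compound transfer onto TRHR-Hek293 cells pre-loaded with dye for 2 h at 37 °C.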

[12] = Human pregnane X receptor (PXR) small molecule agonists, qHTS cell viability counter screen (AID 1346977); also: nearly all actives have a fitted effect of over 50% in size
Procedure, shortened: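 HepG2 cells stably carrying the PXR-Luc reporter are cultured with 5% charcoal-stripped FBS and treated with compounds for 24hr. CellTiter-Fluor is added at 23hr and fluorescence is read after 1hr.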

[13] = Caspase-3/7 induction in HepG2 cells by small molecules, qHTS assay (AID 1346978); also: nearly all actives have a fitted effect of over 15% in size
Procedure, shortened: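 Wild-type HepG2 cells (2,000/well) were settled 5 h at 37 C, 5% CO2, then exposed to compounds in DMSO for 17 h. Caspase-3/7 activity was read by luminescence 30 min after adding Caspase-Glo 3/7 reagent at room temperature.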

[14] = Caspase-3/7 induction in CHO-K1 cells by small molecules, qHTS assay (AID 1346980); also: nearly all actives have a fitted effect of over 15% in size
Procedure, shortened: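 Wild-type cells were seeded at 1,500 per well and settled 5 hr at 37 C, 5% CO2, then exposed to DMSO-dissolved compounds for 17 hr. Caspase-Glo 3/7 reagent was added, and luminescence was read after 30min at room temperature.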

[15] = Caspase-3/7 induction in HepG2 cells by small molecules, qHTS cell viability counter screen (AID 1346981); also: series mostly up to about 92 µM; nearly all actives have a fitted effect of over 30% in size
Procedure, shortened: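 Multiplexed with the caspase-3/7 assay: HepG2 cells, 16 hr compound treatment, CellTiter-Fluor viability detection by fluorescence.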

[16] = target: Nuclear receptor subfamily 1 group I member 2 (Homo sapiens) (UniProt O75469); assay: Human pregnane X receptor (PXR) small molecule agonists, qHTS assay (AID 1346982); also: nearly all actives have a fitted effect of over 35% in size
Chain of Nuclear receptor subfamily 1 group I member 2 (Homo sapiens) (O75469 whole entry, looked up): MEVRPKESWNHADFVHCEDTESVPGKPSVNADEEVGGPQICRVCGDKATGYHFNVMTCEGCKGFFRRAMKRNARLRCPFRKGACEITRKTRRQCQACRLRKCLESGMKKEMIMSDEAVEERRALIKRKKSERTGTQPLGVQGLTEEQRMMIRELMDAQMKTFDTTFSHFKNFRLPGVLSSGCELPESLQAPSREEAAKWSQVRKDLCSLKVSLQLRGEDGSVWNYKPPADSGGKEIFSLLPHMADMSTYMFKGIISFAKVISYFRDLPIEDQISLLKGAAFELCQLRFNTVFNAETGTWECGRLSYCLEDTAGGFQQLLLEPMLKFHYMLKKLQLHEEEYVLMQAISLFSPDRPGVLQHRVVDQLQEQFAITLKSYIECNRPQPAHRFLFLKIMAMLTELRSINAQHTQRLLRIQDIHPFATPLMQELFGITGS
Procedure, shortened: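 We seeded PXR-Luc HepG2 cells in assay medium containing 5% charcoal-stripped FBS, added compounds 5 hr later, incubated 24 hr, and read luminescence with ONE-Glo reagent.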

[17] = Caspase-3/7 induction in CHO-K1 cells by small molecules, qHTS cell viability counter screen (AID 1346979); also: nearly all actives have a fitted effect of over 35% in size
Procedure, shortened: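 Seeding: 1,500 CHO-K1 cells/well. Rest: 5hr, 37C. Treatment: compounds in DMSO, 16hr. Read: CellTiter-Fluor, 1hr, fluorescence.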

[18] = target: Nuclear receptor subfamily 1 group I member 2 (Rattus norvegicus) (UniProt Q9R1A7); assay: Rat pregnane X receptor (rPXR) activation by small molecules, qHTS assay (AID 1346983); settings: rPXR luciferase reporter cells, One-Glo luminescence, 24 h; active compounds read high; also: nearly all actives have a fitted effect of over 20% in size
Chain of Nuclear receptor subfamily 1 group I member 2 (Rattus norvegicus) (Q9R1A7 whole entry, looked up): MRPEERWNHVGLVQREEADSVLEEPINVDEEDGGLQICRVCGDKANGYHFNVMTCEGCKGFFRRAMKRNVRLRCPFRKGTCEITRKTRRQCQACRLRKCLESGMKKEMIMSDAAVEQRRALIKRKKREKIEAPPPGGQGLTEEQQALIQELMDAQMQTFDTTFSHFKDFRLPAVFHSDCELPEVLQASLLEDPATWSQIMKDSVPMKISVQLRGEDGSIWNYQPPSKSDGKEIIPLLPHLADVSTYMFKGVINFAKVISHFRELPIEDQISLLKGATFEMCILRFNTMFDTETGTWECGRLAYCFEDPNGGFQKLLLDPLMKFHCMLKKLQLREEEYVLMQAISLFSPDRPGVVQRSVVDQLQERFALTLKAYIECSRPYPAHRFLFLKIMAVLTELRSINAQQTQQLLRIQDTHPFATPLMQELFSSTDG
Procedure, shortened: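 Cell-based rPXR luciferase reporter assay, 2,000 cells per well, rested 5hr at 37 C before compound addition in DMSO, then 24 hr at 37 C. One-Glo reagent was added and luminescence read after 30 min at room temperature.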

[19] = target: Nuclear receptor subfamily 1 group I member 2 (Homo sapiens) (UniProt O75469); assay: CYP3A4 induction through human pregnane X receptor (PXR) by small molecules, qHTS assay (AID 1346984); also: nearly all actives have a fitted effect of over 40% in size
Procedure, shortened: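 qHTS, concentration-response format: HepG2 DPX-2 line, PXR/CYP3A4-luc. Exposure 24 h, 37C. Substrate Luciferin-IPA 3uM final, 3 h. Detection One-Glo, 30 min RT.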

[20] = target: Nuclear receptor subfamily 1 group I member 2 (Homo sapiens) (UniProt O75469); assay: Human pregnane X receptor (PXR) activation by small molecules, qHTS assay (AID 1346985); also: nearly all actives have a fitted effect of over 40% in size
Procedure, shortened: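 DPX-2 cells (HepG2 co-transfected with a PXR response element and a CYP3A4-promoter luciferase construct) were seeded at 2,000 per well, rested 5 hr at 37C, then exposed to DMSO-dissolved compounds for 24 hr. Activation was read as luciferase luminescence.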
% is scaled to controls: 0 for no effect and ±100 for the full control effect.

NS(=O)(=O)c1cc(C(=O)NN2C[C@H]3[C@H]4CCC(C4)[C@H]3C2)ccc1Cl
inactive: Potency [1] | Potency [2] | Potency [3] | Potency [4] | Potency [5] | Potency [6] | Potency [7] | outcome [8] | outcome [9] | outcome [10] | outcome [11] | Potency [12] | Potency [13] | outcome [14] | Potency [15] | Potency [16]

CC(C)CNCC(C)C
inactive: Potency [1] | Potency [2] | Potency [3] | Potency [4] | Potency [5] | Potency [6] | Potency [7] | outcome [8] | outcome [9] | outcome [10] | outcome [11] | Potency [12] | Potency [13] | Potency [17] | outcome [14] | Potency [15] | Potency [16]

Cc1ccc(C#N)cc1
inactive: Potency [1] | Potency [2] | Potency [3] | Potency [4] | Potency [5] | Potency [6] | Potency [7] | outcome [8] | outcome [9] | outcome [10] | outcome [11] | Potency [12] | Potency [13] | Potency [17] | outcome [14] | Potency [15] | Potency [16]

C[C@H](NC(CCc1ccccc1)C(=O)O)C(=O)N1CCC[C@H]1C(=O)O (some centres not stated)
inactive: Potency [1] | Potency [2] | Potency [3] | Potency [4] | Potency [5] | Potency [6] | Potency [7] | outcome [8] | outcome [9] | outcome [10] | outcome [11] | Potency [12] | Potency [17] | outcome [14] | Potency [15] | Potency [16]

Cc1ccc(=O)n(-c2ccccc2)c1
inactive: Potency [1] | Potency [2] | Potency [3] | Potency [4] | Potency [5] | Potency [6] | Potency [7] | outcome [8] | outcome [9] | outcome [10] | outcome [11] | Potency [12] | Potency [13] | Potency [17] | outcome [14] | Potency [15] | Potency [16]

Cc1cc(O)cc2c1O[C@](C)(CCC[C@H](C)CCC[C@H](C)CCCC(C)C)CC2
inactive: Potency [1] | Potency [2] | Potency [3] | Potency [4] | Potency [5] | Potency [6] | Potency [7] | outcome [8] | outcome [9] | outcome [10] | outcome [11] | Potency [12] | Potency [17] | outcome [14] | Potency [15] | Potency [16] | max activation [18] -2.13% | Potency [19] | Potency [20]

COC(C)(C)CCCC(C)CC=O (configuration not stated)
inactive: Potency [1] | Potency [2] | Potency [3] | Potency [4] | Potency [5] | Potency [6] | Potency [7] | outcome [8] | outcome [10] | outcome [11] | Potency [12] | Potency [13] | outcome [14] | Potency [15] | Potency [16]
